Results taken from PubChem BioAssay (NCI).
This is part of a sample that, as a whole, favours compounds with a hit. Of some 79,000 tested, about 15% had one in any assay. The source made the active and inactive calls. No stated cut-off is given here; in the data, active means growth inhibition above about 70%; inactive means the rest.

What was measured:
[1] = NCI Yeast Anticancer Drug Screen. Data for the rad50 strain (AID 155);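 further: 0% = growth of vehicle-only cultures of the same strain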; settings: S. cerevisiae rad50 strain growth inhibition; at 50.0 µM; hits give high values
Method in brief: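 A DNA repair-deficient yeast mutant serves as the test organism; compound-induced growth inhibition is calculated against vehicle-treated cells.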

[2] = NCI Yeast Anticancer Drug Screen. Data for the mec2-1 strain (AID 157); settings: S. cerevisiae mec2-1 strain, at 50.0 µM, hits give high values
Method in brief: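 Readout is yeast growth inhibition, normalised to vehicle-treated controls, in the mec2-1 strain exposed to compound.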

[3] = NCI Yeast Anticancer Drug Screen. Data for the sgs1 mgt1 strain (AID 161);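 further: 0% = growth of cultures given vehicle only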; settings: S. cerevisiae sgs1 mgt1 strain, at 50.0 µM, hits give high values
Method in brief: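 Percent growth inhibition was derived by comparing compound-exposed mutant yeast with vehicle-exposed cultures. The strain carries alterations in DNA damage repair.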

[4] = NCI Yeast Anticancer Drug Screen. Data for the cln2 rad14 strain (AID 165);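 further: 0% = growth equal to vehicle treated cultures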; settings: S. cerevisiae cln2 rad14 strain, at 50.0 µM, hits give high values
Method in brief: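 Relative to vehicle controls, growth inhibition of compound-treated cln2 rad14 yeast was recorded.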

[5] = NCI Yeast Anticancer Drug Screen. Data for the bub3 strain (AID 167); settings: S. cerevisiae bub3 mutant strain, at 50.0 µM, hits give high values
Method in brief: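 Inhibition values come from growth of compound-treated mutant yeast normalised to vehicle-treated controls.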

[6] = NCI Yeast Anticancer Drug Screen. Data for the mlh1 rad18 strain (AID 175); settings: S. cerevisiae mlh1 rad18 strain growth inhibition; at 50.0 µM; hits give high values
Method in brief: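 Test agents were incubated with a yeast strain of defined genotype (DNA damage repair defect). Inhibition of growth was derived by comparison with vehicle-exposed cultures.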

Measured: growth inhibition

CN(N=O)C(=O)ON1C(=O)CCC1=O
inactive: [1] 9.65% | [2] 7.55% | [3] 11.3% | [4] 12.4% | [5] 18.8% | [6] 8.75%

c1cc2c(cc1[C@@H]1OC[C@@H]3[C@H]1CO[C@H]3c1ccc3c(c1)OCO3)OCO2
inactive: [1] 14.1% | [2] 12.8% | [3] 47.2% | [4] 12.2% | [5] 65.5% | [6] 6.15%

COc1ccc(NC(=O)COc2cccc(Cl)c2)cc1S(=O)(=O)F
inactive: [1] 3.95% | [2] 32.1% | [3] 14.4% | [4] -2.65% | [5] 30.1% | [6] 1.15%

NC1Cc2cc(O)ccc2C1=O (configuration not stated)
inactive: [1] -5.95% | [2] 22.2% | [3] -3.35% | [4] 20.2% | [5] 22.8% | [6] 0.7%

O=C(C/C(=N/O)C(=O)NC1=C(Cl)C(=O)c2ccccc2C1=O)CC(c1ccccc1)c1c(O)c2ccccc2oc1=O (configuration not stated)
active: [2] 81.1% | [3] 82.5% | [4] 76.8% | [5] 84.7% | [6] 87.6%
inactive: [1] 39.5%

Cc1ccc(C)c(C(C)NC2=NCCO2)c1 (configuration not stated)
inactive: [1] -3.95% | [2] -7.95% | [3] -11.7% | [4] 1.2% | [5] -9.9% | [6] 19%

c1ccc(P2c3ccccc3Oc3ccccc32)cc1
inactive: [1] 36.9% | [2] 7.3% | [3] 42.2% | [4] 42.6% | [5] 32.6% | [6] 37%

Cn1c[n+](C)nn1
inactive: [1] -2.75% | [2] -12.8% | [3] -1.3% | [4] -29.1% | [5] -3.25% | [6] -18.2%

CCCc1c(C#N)c(S)[nH]c(=S)c1C#N
inactive: [1] 33.4% | [2] 20.4% | [3] 13.6% | [4] -5.65% | [5] 4.55% | [6] 16.2%

Cc1ncc([N+](=O)[O-])n1C(C)C(=O)Nc1ccc(N(CCCl)CCCl)cc1 (configuration not stated)
inactive: [1] -6.2% | [2] 10.3% | [3] 3.5% | [4] -2.3% | [5] -4.65% | [6] 13.2%

CCC1(CC)C(=O)NC(=NCCCC(N)C(=O)O)NC1=O (configuration not stated)
inactive: [1] 8.75% | [2] -3.05% | [3] 8.15% | [4] 11.4% | [5] 23.6% | [6] 7.4%

CCN(CC)CC(O)c1ccc(Br)cc1 (configuration not stated)
inactive: [1] 0.85% | [2] -20.1% | [3] -0.25% | [4] -3.55% | [5] 2.65% | [6] 5.7%

CC(=O)[O-].CC(=O)[O-].[Mn+2].c1ccc(/C(=N\Nc2ccccn2)c2ccccn2)cc1
active: [1] 87.8% | [2] 91.5% | [3] 90.5% | [4] 84.2% | [5] 89.2% | [6] 89.4%

O=C(O)C(Br)CBr (configuration not stated)
inactive: [1] 4.7% | [2] 17.6% | [3] 27.2% | [4] -13.2% | [5] -1.55% | [6] 34.5%

c1ccc(NC2CCN(C3(c4ccccc4)CCCCC3)CC2)cc1
inactive: [1] -17.9% | [2] -6.8% | [3] -6.85% | [4] -45.6% | [5] -1.75% | [6] -8.1%

O=[N+]([O-])c1c(Cl)cc(Cl)c([N+](=O)[O-])c1Cl
inactive: [1] 15.6% | [2] 5.25% | [3] 17.1% | [4] 3.9% | [5] 2.85% | [6] 32.1%

O=C=Nc1ccc(Br)cc1
inactive: [1] 25.6% | [2] 11.6% | [3] 15.8% | [4] -17.2% | [5] 23.9% | [6] 29.4%

CC(Cc1ccc(O)cc1)NCC(O)c1cc(O)cc(O)c1 (configuration not stated)
inactive: [1] 9.65% | [2] 13.2% | [3] 6.95% | [4] -8.45% | [5] 16.4% | [6] 6.55%

O=C1C=CC(=O)N1c1ccccc1Cl (tested in a mixture with another compound)
inactive: [1] 20.2% | [2] 4.15% | [3] 20.5% | [4] 4.2% | [5] 21.2% | [6] 6.7%

Brc1ccc(-c2csc3c4ccccc4cc[n+]23)cc1
inactive: [1] 14.6% | [2] -3.25% | [3] 12.2% | [4] -2.45% | [5] 21.8% | [6] -1.75%

Cn1cnc([N+](=O)[O-])c1C(=O)O (tested in a mixture with another compound)
inactive: [1] -18.2% | [2] -3.55% | [3] -6.65% | [4] -18.4% | [5] 27.3% | [6] -1%

COC(c1ccccc1)(c1ccccc1)C1C(c2ccccc2)N1C1CCCCC1 (configuration not stated)
inactive: [1] 46.1% | [2] -5.3% | [3] 43.5% | [4] -1.3% | [5] -5.1% | [6] 22.8%

COc1cc(C2c3cc4c(cc3OC3(OC)COC(=O)C23)OCO4)cc(OC)c1OC(C)=O (configuration not stated)
inactive: [1] -8.95% | [2] 0.45% | [3] -2.05% | [4] -6.9% | [5] -24.6% | [6] 8.1%

CN(C)C(=S)Oc1c(S(=O)(=O)F)ccc(Cl)c1Cl
active: [1] 96.3% | [2] 88% | [3] 98% | [4] 76.5% | [5] 95.2% | [6] 98.3%

CN1C2CCC1[C@@H](COC(=O)c1ccccc1)[C@@H](O)C2 (some centres not stated)
inactive: [1] -9.15% | [2] -14.6% | [3] -15.6% | [4] -27.4% | [5] -3.55% | [6] -61%

O=[N+]([O-])c1ccc(P2(=O)Nc3ccccc3N2)cc1
inactive: [1] -21.9% | [2] -12.7% | [3] -8.6% | [4] -46.8% | [5] 0.25% | [6] -11.6%

CC(C)NCC(O)c1ccc(Cl)c(Cl)c1 (configuration not stated)
inactive: [1] -28.6% | [2] -40% | [3] -14% | [4] 7.25% | [5] -27.2% | [6] -33.8%

O=C(COc1ccc(Cl)c(Cl)c1)Nc1ccc[n+](Cc2ccc(S(=O)(=O)F)c(Cl)c2)c1
active: [2] 94.3% | [3] 98.3% | [4] 95.8% | [5] 94.8% | [6] 99.5%
inactive: [1] 62%

Cc1cn([C@H]2CC3C(CON3C)O2)c(=O)[nH]c1=O (some centres not stated)
inactive: [1] 3.3% | [2] 7.55% | [3] 1.15% | [4] -3.55% | [5] -8.55% | [6] -37.4%

CN1C(=O)c2ccccc2NC(=O)C12OC2c1ccccc1 (configuration not stated)
inactive: [1] -0.1% | [2] 18% | [3] 11.3% | [4] 10.2% | [5] 18.2% | [6] 8.15%

COc1c2occc2c(CCl)c2ccc(=O)oc12
inactive: [1] 26.6% | [2] 11.2% | [3] 14.3% | [4] 24.4% | [5] 5.8% | [6] 28.1%

O=C(O)c1cc([N+](=O)[O-])cc([N+](=O)[O-])c1
inactive: [1] -3% | [2] 1.3% | [3] 2.75% | [4] -34.2% | [5] -30.9% | [6] 43.2%

C[CH2][Pb]([Br])([CH2]C)[CH2]C
inactive: [1] -17.7% | [2] -1.4% | [3] -5.85% | [4] -14.1% | [5] -4.15% | [6] -1.45%

O=[N+]([O-])c1cc(Cl)c(Cl)c([N+](=O)[O-])c1Cl
inactive: [1] -7.05% | [2] -18.3% | [3] 6.4% | [4] -23.8% | [5] -1.95% | [6] 6.8%

COP1(=S)OCC2CCC[C@@H]2O1 (some centres not stated)
inactive: [1] -19.5% | [2] -26.4% | [3] -33% | [4] 3.2% | [5] -21.9% | [6] -32.1%

CC(C)(C)c1cc(C=C(C#N)C#N)cc(C(C)(C)C)c1O
inactive: [1] 4.3% | [2] 10.6% | [3] 7.55% | [4] -32.8% | [5] 48.6% | [6] 6.45%

O.[Cr+3].[NH2-].[NH2-].[NH2-].[NH2-].[NH2-].[O-][Cl+3]([O-])([O-])O
inactive: [1] 16.6% | [2] 6.85% | [3] -0.4% | [4] 9.75% | [5] 3.85% | [6] -18.1%
